FXN GAA850 act: frataxin GAA850 promoter activation. 0.56% of 360,000 active. HEK293 lucGAA850 FXN promoter luciferase reporter, 24 h; percent of 10 µM SAHA response. activation, % at 6 µM;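 active means activation above the average of all compounds screened plus 3 SD, cutoff fixed separately per campaign, cut at about 7.5% in these data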;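 further: 0% = DMSO wells and 100% = 10 µM SAHA wells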
EWS-Fli block: blocks EWS/Fli oncoprotein-driven transcription | 0.67% of 350,000 active | A673 NR0B1-luciferase reporter, viability-normalised | AID 651661 | inhibition, % at 12.6 µM;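 active means mean inhibition of at least 50% after viability correction, with every replicate also passing that limit; inconclusive means mean reaches 50% but only one of two replicates passes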;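 further: firefly luciferase signal divided by Alamar Blue viability fluorescence both relative to DMSO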
HIV Env fusion: blocks HIV Env-driven cell-cell fusion; HeLa-JRFL Env/CEM21 cell fusion, luciferase; inhibition, % at 12.3 µM; 1.1% of 360,000 active; AID 651610;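 active means mean replicate inhibition score of at least 50 and every replicate individually at or above 50; inconclusive means only one of the two criteria met; inactive means mean below 50 and not all replicates reaching 50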;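 further: 0% = plate neutral controls and 100% = maraviroc near 300 nM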
F508del corr: correctors of CFTR F508del function in bronchial epithelial cells | CFBE cells, YFP halide quenching; stimulated with forskolin plus potentiator P3; % fluorescence drop versus neutral controls | AID 720511 | 0.36% of 350,000 active | activity (quench increase), % at 7.58 µM;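 active means mean added fluorescence quench of at least 8% versus neutral control, with both replicates also reaching 8%; inconclusive means only one of the mean or replicate conditions met; inactive means mean below 8% and not both replicates reaching 8%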;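 further: cells transiently co-express mutant CFTR-F508del with the halide-sensitive YFP; corrector assay measuring rescue of mutant channel to the surface after 24 h compound exposure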
PAX8 reporter: PAX8 transcriptional activity inhibition | RMG-I TPO-luciferase reporter, SteadyGlo, 24 h | 1.2% of 360,000 active | inhibition, % at 12.6 µM;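 active means mean replicate inhibition at least 60% with every replicate also reaching 60%; inconclusive means only one of the two criteria is met; inactive means mean below 60% and not all replicates reaching 60%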;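 further: luciferase light reporting Pax8 driven TPO promoter activity; plate controls were median of neutral control wells for no effect and mitoxantrone controls for full effect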
Starred values were filed as active, the others as inactive; ? = inconclusive; . = no result given; [ ] = dose if it differs, or a comment. Rows were chosen to be rich in hits. Some 2.5% of all compounds tested hit in one or more screens of this group.

SMILES	FXN GAA850 act	EWS-Fli block	HIV Env fusion	F508del corr	PAX8 reporter
O=[N+]([O-])c1ccc2c(c1)CO[C@@]21O[C@H](CCO)C[C@H](O)[C@H]1O	.	1	60*	-3	-25
COCC(C)n1c(C)cc(C(=O)COC(=O)c2cccn2C)c1C (stereo not drawn)	-8	61*	-2	4	-1
CN1C(=O)c2cc(NC(=O)c3cnccn3)ccc2OC[C@@H]2O[C@@H](CC(=O)NCC3CC3)CC[C@H]21	.	-8	.	-4	-28
O=C(/C=C/c1ccc(Br)cc1)c1ccco1	4	-5	-28	.	-67
C[C@H](CO)N1C[C@H](C)[C@H](CN(C)S(=O)(=O)c2ccc(Cl)cc2)OCCCC[C@H](C)Oc2ccc(NC(=O)Nc3ccccc3)cc2C1=O	.	-2	32[16.7 µM]	-1	65*
O=C(c1ccccc1)N1Cc2ccccc2[C@H]2OC(c3ccc(OCCCO)cc3)=N[C@@]2(CCS(=O)(=O)c2ccccc2)C1=O	.	-10	12[16.7 µM]	5	4
COc1ccc2oc(C(=O)OCC(=O)NCCc3ccccc3)c(C)c2c1	-1	-6	1	-2	3
COc1ccc(-c2cnc3c(c2)C(=O)N([C@H](C)CO)C[C@@H](C)[C@H](CN(C)S(C)(=O)=O)O3)cc1	.	-1	-2[16.7 µM]	-1	.
O=C(c1cc([N+](=O)[O-])ccc1N1CCOCC1)N1CCN(c2ccccc2)CC1	-2	.	-106	-2	91*
COc1ccccc1N(CC(=O)Nc1ccccc1)S(=O)(=O)c1cccs1	1	-18	-1	2	-20
COc1cccc(S(=O)(=O)N(C)C[C@@H]2Oc3cc(C#CCC(C)C)ccc3S(=O)(=O)N([C@H](C)CO)C[C@@H]2C)c1	.	35	62*[16.7 µM]	0	.
O=C(O)c1cccc(Nc2nc(N3CCOCC3)nc(N3CCOCC3)n2)c1	0	.	-6	.	.
C[C@H](CO)N1C[C@H](C)[C@@H](CN(C)C(=O)Nc2ccc(F)cc2)Oc2c(NS(=O)(=O)c3ccc(F)cc3)cccc2C1=O	.	-2	-15[16.7 µM]	-2	.
COc1ccc(C2CC(c3ccc(Br)cc3)=NN2C(=S)Nc2ccccc2)cc1 (stereo not drawn)	3	-58	2	-2	123*
CCCNC(=O)N(C)C[C@@H]1Oc2ncc(C3=CCCCC3)cc2C(=O)N([C@@H](C)CO)C[C@H]1C	.	-8	-10[16.7 µM]	-3	.
COc1cc(/C=C2/SC(=S)N(Cc3ccccc3)C2=O)ccc1OCC(=O)O	-1	15	-12	3	38
Cn1ccnc1SCc1nc2c(cnn2-c2ccccc2)c(=O)[nH]1	-2	2	.	-1	140*
C=CC(=O)Nc1sc2c(c1C(N)=O)CCCC2	-1	-13	30	0	80*
Cc1cc[n+](CC(=O)c2ccc(NC(=O)c3ccccc3)cc2)c2ccccc12	-1	22	5	1	80*
COc1ccc(-c2cncnc2-c2ccc(OC)cc2O)cc1	-6	-7	?	0	-20
Nc1nc(Cl)nc2c1ncn2[C@@H]1O[C@H](CO)[C@@H](O)[C@H]1O	4	1	5	4	70*
CNC[C@@H]1Oc2cc(C#Cc3ccc(OC)cc3)ccc2S(=O)(=O)N([C@@H](C)CO)C[C@H]1C	.	-3	-52[16.7 µM]	-2	.
COc1ccc2c3c(n(C)c2c1)[C@@H](CO)N(C(=O)Nc1ccc(F)cc1)CC31CCN(S(=O)(=O)c2cccc(C)c2)CC1	.	-1	.	2	81*
CCN1CCCC(OC(=O)c2cc(-c3ccccc3Cl)nc3ccccc23)C1 (stereo not drawn)	0	-3	-2	12*	-6
CCS(=O)(=O)N1[C@H](CO)[C@@H](c2ccccc2)C12CN(C(=O)C1CC1)C2	.	-7	.	2	.
SMILES	FXN GAA850 act	EWS-Fli block	HIV Env fusion	F508del corr	PAX8 reporter
COc1ccc(Nc2nc(N)nc(COc3ccc(OC)cc3)n2)cc1	1	.	.	.	.
CCC(C)c1ccc(NC(=O)c2ccco2)cc1 (stereo not drawn)	1	58*	-170	0	4
N#Cc1c(-c2ccc3c(c2)OCO3)cc[nH]c1=O	0	.	.	.	.
CC12CCC(=O)N1C(C(=O)Nc1nc3ccc(Cl)cc3s1)CS2 (stereo not drawn)	3	-20	-5	-5	7
O=C(C[C@H]1CC[C@H]2[C@@H](COC[C@H](O)CN2Cc2cccc(C(F)(F)F)c2)O1)NCc1ccc(Cl)cc1	.	-6	-2[16.7 µM]	-1	70*
C/C=C/c1cnc2c(c1)C(=O)N([C@@H](C)CO)C[C@H](C)[C@H](CN(C)Cc1ccccc1)O2	.	8	8[16.7 µM]	2	.
C[C@@H]1CN([C@H](C)CO)C(=O)c2cccc(NS(C)(=O)=O)c2O[C@@H]1CN(C)Cc1ccccc1	.	-2	-8[16.7 µM]	-1	-18
CCCC(=O)Nc1ccc2c(c1)C(=O)N(C)C[C@H](OC)[C@H](C)CN(Cc1nccs1)[C@H](C)CO2	.	1	30[16.7 µM]	-1	-2
COc1cc(-c2cnc3c(NC(C)=O)cc(-c4ccc(N5CCN(C)CC5)cc4)cn23)cc(OC)c1OC	-8	17	28	-1	20
Cc1noc(C)c1S(=O)(=O)Nc1ccc2c(c1)C(=O)N([C@@H](C)CO)C[C@@H](C)[C@H](CN(C)C(=O)Cc1ccccc1)OCCCC[C@@H](C)O2	.	-11	-22[16.7 µM]	0	4
Cc1ccc(/C=C/c2nc3ccccc3c(=O)[nH]2)cc1	3	70*	-160	0	-1
C[C@H](O)C#Cc1ccc2c(c1)O[C@H](CN(C)Cc1ccc(-c3ccccc3)cc1)[C@@H](C)CN([C@@H](C)CO)S2(=O)=O	.	9	.	-3	109*
Cc1ccc(C)c(N2CCN(CC(=O)Nc3ccc([N+](=O)[O-])cc3C(=O)Nc3ccccc3F)CC2)c1	-4	.	.	.	.
COc1ccc(S(=O)(=O)NC[C@@H]2CC[C@H]3[C@H](CN3Cc3cc(F)ccc3F)O2)cc1	.	29	60*[16.7 µM]	2	-9
C[C@H]1CCCCO[C@H](CN(C)C(=O)Nc2ccc(F)cc2)[C@@H](C)CN([C@@H](C)CO)C(=O)c2cc(NS(=O)(=O)c3cn(C)cn3)ccc2O1	.	-11	1[16.7 µM]	-1	0
COc1cc(/C=N/Nc2nc(Nc3ccc(C)cc3)nc(-n3nc(C)cc3C)n2)cc(OC)c1OC	-8	.	29	.	89*
C[C@@H]1CN([C@H](C)CO)C(=O)c2cc(C#Cc3cccc(F)c3)cnc2O[C@H]1CN(C)C(=O)C1CCC1	.	5	-21[16.7 µM]	-1	21

Screening results deposited in PubChem BioAssay by several laboratories.
